In PubChem BioAssay one finds composite z-score, composite Z-score and z-score data, which are given here for five molecules.

Activity calls are given as the source filed them.

One assay has as its target Albumin (Bos taurus) (UniProt P02769). As to the kind of experiment: compounds binding labelled BSA control protein – biochemical, small-molecule microarray, Alexa647 label, 635/667 nm fluorescence, artefact control for SMM control protein annotation, profiling panel (AID 1118).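 Further: score merges 667 nm emission intensity and signal-to-noise per printed compound spot.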 To be noted: BSA-A647 binding, fluorescence 635 nm, higher = more signal.
A short description of assay [1]: probe aXIP binding to arrayed compounds – biochemical, NeuroSMM set, 635/667 nm fluorescence, primary screen (AID 1119).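 Further: probe is the protein aXip251-270 applied at 1 µg/mL to compound-printed slides; binding of probe to printed compounds measured as 667 nm fluorescence plus signal to noise.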 To be noted: small-molecule microarray, higher = more signal, called active from +8 up or from −8 down.
A short description of assay [2]: probe aNOTCH3 binding on compound microarray – biochemical, small-molecule microarray, 635/667 nm fluorescence, primary screen (AID 1120).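 Further: probe is a biotin-tagged antibody raised against NOTCH3 rather than NOTCH3 protein; score merges spot fluorescence near 667 nm with spot signal to noise.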 To be noted: higher = more signal.
Assay [3] can be described thus: probe aNOTCH2 binding on compound microarray – biochemical, small-molecule microarray, 635/667 nm fluorescence, primary screen (AID 1121).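 Further: score merges feature fluorescence read at 667 nm with its signal to noise.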 As to conditions: higher = more signal.
Assay [4] addresses Carbonic anhydrase 2 (Homo sapiens) (UniProt P00918). Description: compounds binding carbonic anhydrase 2 – biochemical, small-molecule microarray, Alexa647-labelled CAII, profiling panel (AID 1122). To be noted: CAII-A647 binding fluorescence, higher = more signal.
Assay [5] can be described thus: COS7 lysate on small-molecule microarray, probe aHis, 635 nm (AID 1123).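 Further: z-score combines 667nm fluorescence intensity with signal-to-noise per printed compound spot.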 To be noted: COS7 cell lysate, fluorescence, higher = more signal.
A short description of assay [6]: probe aLAP1 signal on lysate-treated microarray – cell lysate, small-molecule microarray, COS7 lysate, primary screen (AID 1124).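 Further: lysate comes from COS7 cells expressing LAP1 and is applied at 0.3 µg/mL; score merges spot fluorescence near 667 nm with signal-to-noise over triplicate slides.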 As to conditions: probe aLAP1, fluorescence, higher = more signal.
Another assay deals with Sam68 (KHDRBS1). As to the kind of experiment: compounds binding KHDRBS1 protein – biochemical, small-molecule microarray, 635 nm fluorescence, primary screen (AID 1125).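 Further: score merges 667 nm channel intensity with signal to noise over triplicate slides.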 As to conditions: higher = more signal.
The test system of assay [7] is Chordin-like protein 2 (CHRDL2). Description: compounds binding chordin-like 2 – biochemical, small-molecule microarray, 635 nm fluorescence, primary screen (AID 1126).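 Further: printed compound slides probed with Chrdl2 protein at 4 µg/mL for 1 h at 4 C; score merges 667 nm emission intensity with signal to noise over three replicate slides.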 As to conditions: fluorescence 635 nm, higher = more signal.
The target of assay [8] is Concanavalin-A (Canavalia ensiformis) (UniProt P02866). Description: compounds binding concanavalin A lectin – biochemical, small-molecule microarray, Alexa647 label, 635 nm, artefact control for SMM control protein annotation, primary screen (AID 1127).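 Further: z combines 667 nm emission intensity with signal-to-noise across three replicate slides.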 As to conditions: ConA-A647 binding fluorescence, higher = more signal.
Assay [9] can be described thus: compounds binding Alexa647 anti-His antibody – biochemical, small-molecule microarray, 635 nm fluorescence, artefact control for SMM control protein annotation, primary screen (AID 1128).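 Further: score merges feature fluorescence with signal-to-noise for each printed compound spot.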 As to conditions: higher = more signal.
Assay [10] concerns Human papillomavirus type 1a E7 protein (residues 1-88). As to the kind of experiment: HPV1a E7 small-molecule binders, primary screen, biochemical, small-molecule microarray, residues 1-88, 635 nm (AID 1129). As to conditions: small-molecule microarray binding, fluorescence 635 nm; higher = more signal.
In assay [11] the target is Focal adhesion kinase 1 (Homo sapiens) (UniProt Q05397). As to the kind of experiment: PTK2 protein binding on printed compound slides – biochemical, small-molecule microarray, 635/667 nm fluorescence, BSA, DTT, primary screen (AID 1130).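 Further: composite of spot emission at 667 nm and signal to noise over triplicate slides.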 As to conditions: 635 nm fluorescence, higher = more signal.
Assay [12] concerns Fibrinogen (Alexa647-labelled). Description: Alexa647-fibrinogen binding to printed small molecules – biochemical, small-molecule microarray, 635/667 nm fluorescence, artefact control for SMM control-protein annotation, profiling panel (AID 1131).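 Further: z-score merges 667 nm fluorescence with per-spot signal-to-noise over triplicate slides.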 As to conditions: fibrinogen-A647 binding fluorescence, higher = more signal.
Assay [13] concerns the target Follistatin (Homo sapiens) (UniProt P19883). As to the kind of experiment: FST protein binding to printed compounds – biochemical, small-molecule microarray, 635/667 nm fluorescence, primary screen (AID 1132). As to conditions: 635 nm fluorescence, higher = more signal.
Assay [14] concerns the target Fibroblast growth factor 2 (Homo sapiens) (UniProt P09038). Description: basic fibroblast growth factor binding to printed compounds – biochemical, small-molecule microarray, 635/667 nm fluorescence, primary screen (AID 1133). To be noted: FGF2, fluorescence 635/667, higher = more signal.
Assay [15] in a line: JC-1 mitochondrial potential readout, lung cancer cells – cell-based, A549, JC-1 fluorescence, basal, 24 h, 100 nL, profiling panel (AID 1138).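 Further: A549 lung adenocarcinoma cells under basal conditions with no added stimulus; test concentration not given here.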 To be noted: higher = more signal.
The subject of the next assay is Lefty1. As to the kind of experiment: Lefty1 protein binding to printed compounds – biochemical, small-molecule microarray, 635/667 nm fluorescence, primary screen (AID 1139). To be noted: fluorescence 635/667, higher = more signal.
Assay [16] deals with wheat germ agglutinin (Triticum aestivum), Alexa647-labelled. Description: Alexa647-WGA lectin binding to printed small molecules – biochemical, small-molecule microarray, 635/667 nm fluorescence, artefact control for SMM control-protein annotation, profiling panel (AID 1140).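 Further: score merges 667 nm feature emission with signal to noise over triplicate slides.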 To be noted: WGA-A647 binding, 635 nm fluorescence, higher = more signal.
In assay [17] the target is Luciferin 4-monooxygenase (Photinus pyralis) (UniProt P08659). As to the kind of experiment: inhibition of purified Photinus pyralis luciferase – biochemical, luminescence, purified enzyme, 2006 set, primary screen (AID 1141).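 Further: cell-free assay with purified firefly luciferase at 100 ng per well in PBS; test concentration not given here.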 As to conditions: purified firefly luciferase, SteadyGlo luminescence, 30 min; higher = more signal, called active from +8 up or from −8 down.
Luciferin 4-monooxygenase (Photinus pyralis), sequence (P08659 whole entry, looked up): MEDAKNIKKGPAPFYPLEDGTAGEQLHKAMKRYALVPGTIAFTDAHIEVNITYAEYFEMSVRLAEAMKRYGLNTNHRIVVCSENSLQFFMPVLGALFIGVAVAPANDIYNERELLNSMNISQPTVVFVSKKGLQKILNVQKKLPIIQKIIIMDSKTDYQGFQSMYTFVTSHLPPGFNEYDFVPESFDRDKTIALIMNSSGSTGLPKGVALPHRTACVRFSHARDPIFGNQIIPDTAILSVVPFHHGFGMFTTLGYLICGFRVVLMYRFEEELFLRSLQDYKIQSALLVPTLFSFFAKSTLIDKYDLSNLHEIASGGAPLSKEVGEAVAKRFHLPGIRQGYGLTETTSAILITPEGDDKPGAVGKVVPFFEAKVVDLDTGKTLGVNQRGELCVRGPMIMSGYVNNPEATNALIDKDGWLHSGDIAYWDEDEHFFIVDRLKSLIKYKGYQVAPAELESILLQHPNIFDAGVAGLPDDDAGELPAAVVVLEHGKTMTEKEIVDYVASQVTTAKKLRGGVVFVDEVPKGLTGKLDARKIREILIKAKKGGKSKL

Fibroblast growth factor 2 (Homo sapiens), sequence (P09038 whole entry, looked up): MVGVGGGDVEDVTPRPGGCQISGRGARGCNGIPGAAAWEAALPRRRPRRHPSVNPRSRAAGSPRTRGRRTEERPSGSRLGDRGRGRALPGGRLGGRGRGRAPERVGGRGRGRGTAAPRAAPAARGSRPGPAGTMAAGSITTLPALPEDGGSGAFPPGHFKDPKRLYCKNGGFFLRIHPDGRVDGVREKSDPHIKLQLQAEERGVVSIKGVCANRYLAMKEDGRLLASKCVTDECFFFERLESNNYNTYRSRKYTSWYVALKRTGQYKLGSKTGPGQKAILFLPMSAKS
Follistatin (Homo sapiens), sequence (P19883 whole entry, looked up): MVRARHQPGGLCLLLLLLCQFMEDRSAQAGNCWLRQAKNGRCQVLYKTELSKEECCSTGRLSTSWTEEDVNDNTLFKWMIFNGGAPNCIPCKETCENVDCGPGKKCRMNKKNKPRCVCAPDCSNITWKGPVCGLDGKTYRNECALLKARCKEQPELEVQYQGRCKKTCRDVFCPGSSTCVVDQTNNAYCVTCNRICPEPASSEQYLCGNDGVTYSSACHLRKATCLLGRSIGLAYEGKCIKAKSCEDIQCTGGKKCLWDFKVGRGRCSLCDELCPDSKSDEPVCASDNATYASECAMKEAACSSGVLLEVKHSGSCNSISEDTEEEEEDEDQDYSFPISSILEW
Focal adhesion kinase 1 (Homo sapiens), sequence (Q05397 whole entry, looked up): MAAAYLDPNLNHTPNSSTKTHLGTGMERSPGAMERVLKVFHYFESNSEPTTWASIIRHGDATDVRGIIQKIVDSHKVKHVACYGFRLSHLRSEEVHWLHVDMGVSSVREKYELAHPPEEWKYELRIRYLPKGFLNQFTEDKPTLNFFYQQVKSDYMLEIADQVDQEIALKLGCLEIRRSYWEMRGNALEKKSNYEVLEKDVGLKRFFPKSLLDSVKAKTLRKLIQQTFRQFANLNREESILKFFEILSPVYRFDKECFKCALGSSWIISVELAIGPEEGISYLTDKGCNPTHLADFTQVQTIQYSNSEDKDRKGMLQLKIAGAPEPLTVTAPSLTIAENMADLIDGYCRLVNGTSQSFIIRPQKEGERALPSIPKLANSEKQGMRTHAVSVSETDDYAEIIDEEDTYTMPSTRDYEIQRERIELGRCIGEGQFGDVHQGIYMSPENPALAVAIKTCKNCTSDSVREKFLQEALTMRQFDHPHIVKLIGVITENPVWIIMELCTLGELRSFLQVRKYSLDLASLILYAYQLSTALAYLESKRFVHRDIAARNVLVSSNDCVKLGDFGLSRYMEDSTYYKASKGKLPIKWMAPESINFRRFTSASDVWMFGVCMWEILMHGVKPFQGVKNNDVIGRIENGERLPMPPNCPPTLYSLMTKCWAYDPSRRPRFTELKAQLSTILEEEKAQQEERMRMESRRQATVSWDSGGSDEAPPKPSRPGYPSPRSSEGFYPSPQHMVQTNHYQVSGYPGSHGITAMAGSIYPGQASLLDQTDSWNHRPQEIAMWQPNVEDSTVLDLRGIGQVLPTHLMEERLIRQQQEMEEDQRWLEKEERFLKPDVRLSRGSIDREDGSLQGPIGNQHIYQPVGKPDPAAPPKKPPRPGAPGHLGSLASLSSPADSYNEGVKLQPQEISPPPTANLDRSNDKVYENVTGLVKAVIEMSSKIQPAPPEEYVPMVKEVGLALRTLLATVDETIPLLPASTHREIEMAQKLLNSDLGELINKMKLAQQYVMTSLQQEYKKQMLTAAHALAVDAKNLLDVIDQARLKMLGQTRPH
Albumin (Bos taurus), sequence (P02769 whole entry, looked up): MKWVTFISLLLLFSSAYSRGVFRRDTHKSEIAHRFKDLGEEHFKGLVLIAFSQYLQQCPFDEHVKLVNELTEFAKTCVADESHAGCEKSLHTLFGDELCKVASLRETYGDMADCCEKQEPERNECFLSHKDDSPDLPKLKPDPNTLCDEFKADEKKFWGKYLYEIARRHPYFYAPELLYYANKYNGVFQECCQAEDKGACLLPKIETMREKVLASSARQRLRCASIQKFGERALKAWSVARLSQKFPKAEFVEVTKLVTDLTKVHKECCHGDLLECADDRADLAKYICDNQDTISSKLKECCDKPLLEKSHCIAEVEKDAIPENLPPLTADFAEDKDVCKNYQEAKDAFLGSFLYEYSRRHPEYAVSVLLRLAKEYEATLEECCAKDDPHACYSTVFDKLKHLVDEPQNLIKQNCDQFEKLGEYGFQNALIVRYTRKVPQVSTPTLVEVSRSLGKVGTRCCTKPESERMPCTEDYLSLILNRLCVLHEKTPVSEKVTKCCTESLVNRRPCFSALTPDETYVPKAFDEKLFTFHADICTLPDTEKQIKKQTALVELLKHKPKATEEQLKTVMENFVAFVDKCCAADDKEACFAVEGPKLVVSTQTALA
Concanavalin-A (Canavalia ensiformis), sequence (P02866 whole entry, looked up): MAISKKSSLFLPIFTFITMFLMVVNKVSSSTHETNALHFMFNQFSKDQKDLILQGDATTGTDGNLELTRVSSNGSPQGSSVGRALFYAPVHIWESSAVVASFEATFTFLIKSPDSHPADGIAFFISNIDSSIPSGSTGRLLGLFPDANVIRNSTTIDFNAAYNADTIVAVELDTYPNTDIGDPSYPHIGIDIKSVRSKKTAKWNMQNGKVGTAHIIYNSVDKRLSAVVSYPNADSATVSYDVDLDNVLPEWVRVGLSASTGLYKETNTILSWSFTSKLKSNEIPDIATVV

For the molecule `COc1ccc(CN(C2=CC[C@@]3(C(N)=O)C(=O)C(Cl)=C(Cl)C(=O)[C@@]3(C#N)C2)S(=O)(=O)c2ccc(Br)cc2)cc1`, the composite z-score is 1 with Albumin (Bos taurus); -0.128 in assay [2]; -0.0273 in [3]; 0.863 in [4]; 1.84 in [5]; 0.834 in [6]. The composite z-score is 0.295 in the assay with Sam68 (KHDRBS1); -1.54 in [7]; 0.0331 in [8]; 1.89 in assay [9]; 0.289 in assay [10]; 0.0558 in assay [11]. Also, the composite z-score in assay [12] was 0.115; in assay [13] it was -0.539; in assay [14], -0.537; with Lefty1, -0.53; in assay [16], 0.324. For the same molecule, the composite Z-score in [1] is 0.317 (inactive). Further, the values for the z-score in assay [15] and in [17] were -1.87 and -5.26 (inactive), respectively.
With `CO[C@H]1O[C@H](CO)[C@@H](OC(=O)Nc2ccccc2-c2ccccc2)[C@H](OC(=O)Nc2ccc3c(c2)OCO3)[C@H]1OC(=O)Nc1ccc2c(c1)OCO2`, the composite z-score with Albumin (Bos taurus) was 0.902; in [2] it was 0.211; in assay [3], -0.103; in [4], 0.498; in assay [5] it was 2.8; in [6], 1.11. In addition, the composite z-score is 1.31 with Sam68 (KHDRBS1); 0.454 in [7]; 1.06 in assay [8]; 1.02 in assay [9]; 1.24 in [10]; 1.11 in assay [11]. The composite z-score in [12] came out at 0.941; in [13], 1.23; in assay [14], 0.993; in the assay on Lefty1 it was 0.63; in assay [16] it was 1.1. In addition, in [1], the composite Z-score is 0.806 (inactive). For the same molecule, the results for the z-score in assay [15] and in assay [17] were -0.499 and -6.15 (inactive), respectively.
For `C=C(C)[C@@H]1CC=C(C(O)C2C=CC3C(=O)N(c4ccccc4)C(=O)C3N2Nc2ccccc2F)CC1` (stereo not given in full), the composite z-score was 0.956 in the assay with Albumin (Bos taurus); 0.466 in [2]; -0.0467 in assay [3]; 0.747 in assay [4]; 3.08 in assay [5]; -0.102 in assay [6]. In addition, the composite z-score in the assay on Sam68 (KHDRBS1) was found to be 1.34; in assay [7], 0.0095; in assay [8], 1.13; in [9] it was 0.282; in assay [10] it was 1.27; in [11] it was 1.12. The composite z-score in [12] came to 0.987; in [13], 1.11; in [14], 0.0538; in the assay with Lefty1 it was 0.531; in [16], 1.27. Besides, the composite Z-score in assay [1] was 0.117 (inactive). In addition, the z-score in assay [15] is -0.568; in assay [17], -0.809 (inactive).
`COCCCNC(=O)[C@@]1(Cc2ccccc2N=[N+]=[N-])N=C(c2ccc(OCCCO)cc2)O[C@H]1c1ccccc1`: the composite z-score was 0.533 with Albumin (Bos taurus); 0.0749 in assay [2]; 0.0202 in [3]; 0.35 in assay [4]; 1.99 in assay [5]; 1.25 in assay [6]. Moreover, the composite z-score in the assay on Sam68 (KHDRBS1) amounted to 1.04; in assay [7], 0.099; in assay [8], 0.79; in [9], 2.18; in [10], 1.21; in assay [11], 0.854. Moreover, the composite z-score came to 0.776 in assay [12]; 1.46 in [13]; 1.03 in [14]; 0.256 in the assay on Lefty1; 0.759 in assay [16]. Besides, in assay [1], the composite Z-score was 0.93 (inactive). Also, the results for the z-score in assay [15] and in assay [17] were 0.624 and -0.97 (inactive), respectively.
Regarding `COc1ccc([Si](C)(C)[C@@H]2[C@@H](CCO)O[C@]3(C(=O)N(Cc4ccc(N5CCCCC5=O)cc4)c4ccccc43)[C@H]2C)cc1`, the composite z-score with Albumin (Bos taurus) is 0.116; in [2], 0.033; in [3] it was -0.0515; in assay [4], 0.304; in [5], 0.828; in assay [6] it was 0.503. The composite z-score was 1.31 with Sam68 (KHDRBS1); 0.507 in assay [7]; 1.12 in assay [8]; 2.21 in assay [9]; 1.14 in assay [10]; -0.0284 in assay [11]. In addition, the composite z-score in assay [12] came to 0.842; in assay [13], 1.07; in assay [14], 1.1; with Lefty1, 0.572; in assay [16], 0.916. In addition, the composite Z-score in assay [1] was 0.385 (inactive). For the same molecule, the z-score in [15] was 1.74; in assay [17], -1.24 (inactive).
